Results from PubChem BioAssay AID2284092 (EPA ToxCast).
The source made the active and inactive calls. How the source made its calls: active means hit-call score of the fitted dose curve at least 0.9, where 1 is the maximum; inactive means score below 0.9.

The compounds below were run against Glycogen synthase kinase-3 beta (Homo sapiens) (UniProt P49841) (assay: ERF_FR_ENZ_hGSK3b: Eurofins (ERF) Enzymatic Radiometric [Km ATP] KinaseProfiler LeadHunter Assay for human GSK3beta (GSK3B) CMGC Kinase).
Chain of Glycogen synthase kinase-3 beta (Homo sapiens) (P49841 whole entry, looked up): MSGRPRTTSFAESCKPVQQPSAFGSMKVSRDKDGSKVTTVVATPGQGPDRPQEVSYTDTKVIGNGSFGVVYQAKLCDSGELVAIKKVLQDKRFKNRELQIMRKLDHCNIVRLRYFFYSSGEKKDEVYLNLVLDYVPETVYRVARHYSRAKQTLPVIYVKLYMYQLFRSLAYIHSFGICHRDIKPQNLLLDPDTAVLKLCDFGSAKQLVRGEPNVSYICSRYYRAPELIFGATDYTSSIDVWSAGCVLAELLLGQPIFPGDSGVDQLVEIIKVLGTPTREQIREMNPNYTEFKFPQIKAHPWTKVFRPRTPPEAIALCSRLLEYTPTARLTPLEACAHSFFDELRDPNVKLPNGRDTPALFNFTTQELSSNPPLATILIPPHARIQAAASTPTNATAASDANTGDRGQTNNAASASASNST
Method: ERF_FR_ENZ_hGSK3b is a biochemical, single-readout assay that uses extracted gene-proteins in a cell-free assay. Measurements were taken 1.5 hour after chemical dosing in a 96-well plate. See GSK3beta Human CMGC Kinase Enzymatic LANCE Assay [Km ATP], Cerep.ERF_FR_ENZ_hGSK3b is an assay component calculated from the ERF_FR_ENZ_hGSK3b assay. It is designed to measure enzyme activity using a type of enzyme reporter as detected by fluorescence intensity with LANCE technology.Data from the assay component ERF_FR_ENZ_hGSK3b was analyzed at the assay endpoint, ERF_FR_ENZ_hGSK3b, in the positive analysis fitting direction relative to DMSO as the negative control and baseline of activity. Using a type of enzyme reporter, loss-of-signal activity can be used to understand changes in enzymatic activity as they relate to gene GSK3B. To generalize the intended target to other relatable targets, this assay endpoint is annotated to the kinase intended target family, where the subfamily is serine/threonine kinase.
GSK3b (h) is incubated with 8 mM MOPS pH 7.0, 0.2 mM EDTA, 20 uM […](p) EDEEE (phospho GS2 peptide), 10 mM MgAcetate and [gamma-33P]-ATP (specific activity and concentration as required). The reaction is initiated by the addition of the Mg/ATP mix. After incubation for 40 minutes at room temperature, the reaction is stopped by the addition of phosphoric acid to a concentration of 0.5%. […]

Row | SMILES | AC50
1 | O=C(/C=C/c1ccc(O)cc1)CC(=O)/C=C/c1ccc(O)cc1 | 2140 nM (active)
